# Assay results: paper PMC8384837, “Expanding the binding specificity for RNA recognition by a PUF domain”
# Molecular target: PUM1 PUF domain R3-CRV (Homo sapiens, UniProt Q14671 828-1176, Q939V)
# Test: yeast three-hybrid, YBZ-1, SC-Leu-His + 0.5 mM 3-AT, 4 days
# Settings: tags: N-Gal4 AD-HA kept; label: inside an RPR1-promoter hybrid RNA with tandem MS2 sites; ssRNA
# Summary of the method: (§1)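 Sequencing with Illumina followed PCR amplification of the repeat regions from transformants grown four days on SC-Leu (input) or SC-Leu-His + 0.5 mM 3-AT (selection). The transformants were strain YBZ-1 with a LexA–MS2 coat fusion and a HIS3 reporter, carrying Pumilio-1 PUF domain libraries and matching RNA elements. The interaction score is the log change in variant frequency from input to selection, computed in log2 with a pseudocount of 1 for absent variants.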
row,Sequence,binding signal
1,GGCUAGAACUAGUGGAUCCCCCGGCGCCCGGCGGCUCGAGCCCGGGUAAGUGUAAUUAGUCUGCAUGCCGCCGGGCGCCAUGCCUGCAGGUCGACUCUAGAAAACAUG,1.05 log2 enrichment (interaction score)
2,GGCUAGAACUAGUGGAUCCCCCGGCGCCCGGCGGCUCGAGCCCGGGUAAGUGUAAAUAGUCUGCAUGCCGCCGGGCGCCAUGCCUGCAGGUCGACUCUAGAAAACAUG,2.9 log2 enrichment (interaction score)
3,GGCUAGAACUAGUGGAUCCCCCGGCGCCCGGCGGCUCGAGCCCGGGUAAGUGUAAGUAGUCUGCAUGCCGCCGGGCGCCAUGCCUGCAGGUCGACUCUAGAAAACAUG,1.31 log2 enrichment (interaction score)

# Molecular target: PUM1 PUF domain R5-MRV (Homo sapiens, UniProt Q14671 828-1176, C1007M;Q1011V)
# Test: as above
# Settings: tags: N-Gal4 AD-HA kept; label: inside an RPR1-promoter hybrid RNA with tandem MS2 sites; ssRNA
# Summary of the method: as §1
row,Sequence,binding signal
1,GGCUAGAACUAGUGGAUCCCCCGGCGCCCGGCGGCUCGAGCCCGGGUAAGUGUUAAUAGUCUGCAUGCCGCCGGGCGCCAUGCCUGCAGGUCGACUCUAGAAAACAUG,2.34 log2 enrichment (interaction score)
2,GGCUAGAACUAGUGGAUCCCCCGGCGCCCGGCGGCUCGAGCCCGGGUAAGUGUGAAUAGUCUGCAUGCCGCCGGGCGCCAUGCCUGCAGGUCGACUCUAGAAAACAUG,2.45 log2 enrichment (interaction score)
3,GGCUAGAACUAGUGGAUCCCCCGGCGCCCGGCGGCUCGAGCCCGGGUAAGUGUAAAUAGUCUGCAUGCCGCCGGGCGCCAUGCCUGCAGGUCGACUCUAGAAAACAUG,1.85 log2 enrichment (interaction score)

# Molecular target: PUM1 PUF domain R4-PWG (Homo sapiens, UniProt Q14671 828-1176, N971P;H972W;Q975G)
# Test: as above
# Settings: tags: N-Gal4 AD-HA kept; label: inside an RPR1-promoter hybrid RNA with tandem MS2 sites; ssRNA
# Summary of the method: as §1
row,Sequence,binding signal
1,GGCUAGAACUAGUGGAUCCCCCGGCGCCCGGCGGCUCGAGCCCGGGUAAGUGUACAUAGUCUGCAUGCCGCCGGGCGCCAUGCCUGCAGGUCGACUCUAGAAAACAUG,5.43 log2 enrichment (interaction score)
2,GGCUAGAACUAGUGGAUCCCCCGGCGCCCGGCGGCUCGAGCCCGGGUAAGUGUAUAUAGUCUGCAUGCCGCCGGGCGCCAUGCCUGCAGGUCGACUCUAGAAAACAUG,6.71 log2 enrichment (interaction score)
3,GGCUAGAACUAGUGGAUCCCCCGGCGCCCGGCGGCUCGAGCCCGGGUAAGUGUAAAUAGUCUGCAUGCCGCCGGGCGCCAUGCCUGCAGGUCGACUCUAGAAAACAUG,5.84 log2 enrichment (interaction score)
